VCAM1 TNFa pot = enhances TNF alpha induced VCAM1 expression in HUVEC | AID 808 | activation, % at 2 µM | HUVEC TNFa-stimulated VCAM-1 immunofluorescence, high-content imaging; scaled per plate to unstimulated/TNFa-only wells | 93,000 tested, 0.19% active;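 active means activation above the screen mean plus 3 SD, with well images confirming the hit on visual review, cut at about 28% in these data, passing the limit was not always enough; inconclusive means activation above that limit but images do not confirm it; inactive means activation not above that limit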;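 further: signal is the number of cytoplasmic VCAM-1 stained grains per positive cell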
VCAM1 pot conf = potentiators of TNFa-induced VCAM1 expression, confirmation, imaging, HUVEC, triplicate retest; shares compounds with VCAM1 TNFa pot; 230 tested, under 10 active; activation, % at 2 µM; HUVEC TNFa-stimulated VCAM-1 immunofluorescence imaging; AID 1034;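 active means activation above 30% in triplicate retests at 2 µM, then confirmed by visual review of the well images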;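 further: scaled per plate between unstimulated and TNFa-stimulated DMSO control wells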
* = called active by the depositor; u = inconclusive. Only a selection was taken, and hits are over-represented in it overall.

SMILES	VCAM1 TNFa pot	others
c1ccc(CC2CCN(c3nc(N4CCOCC4)nc(N4CCOCC4)n3)CC2)cc1	-20.8
Cc1cccc(C)c1NS(=O)(=O)c1ccc(F)cc1	-0.2
O=C(COC(=O)C1CC(=O)N(c2nc(-c3ccccc3)cs2)C1)c1ccccc1 (stereo not drawn)	55.1*	VCAM1 pot conf=-11.5
CNc1nc(OCCNC(=O)Nc2ccccc2)nc(N2CCOCC2)n1	0.2
CCn1cc(C(=O)NCc2ccco2)c2cc(OC)c(OC)cc2c1=O	u	VCAM1 pot conf=-9.7
COc1ccc(-c2c[n+]3c4n2CCCCC4=C(c2ccccc2)C3)cc1	-0.5
CC1=C(C(N)=O)C(c2ccc(C)o2)C(C(N)=O)=C(C)N1	-9.7
Cc1nn2c(N)csc2nc1=O	-9.4
CCOC(=O)c1cc(C#N)c(N2CCCC2)nc1-c1ccccc1	-7.4
CC1=Nc2ccc(C)cc2N(Cc2ccccc2)C(=O)C1	-4.4
CSc1n[nH]c(NCc2cccs2)n1	35.4
COC(=O)c1cc(NC(=O)CCc2c(C)nc3ncnn3c2C)cc(C(=O)OC)c1	8.5
CCOC(=O)CCN(Cc1cccs1)S(=O)(=O)c1ccc(Cl)cc1	-8.5
O=C(NC1CCSC1=O)c1cccc(C(=O)NC2CCSC2=O)c1 (stereo not drawn)	-1.3
CC(=O)c1c(C)n([O-])c2cc(C)ccc2[n+]1=O	-7.4
Cc1onc(C(=O)/C=C/N(C)C)c1C(=O)Nc1nccs1	4.9
CCOC(=O)C1=C(c2ccccc2)OC(N)=C(C#N)C1c1ccco1 (stereo not drawn)	-68.6
CCOC(=O)c1c(N)sc(-c2ccccc2)c1C	45.3*	VCAM1 pot conf=-10.1
CNC(=O)c1ccccc1S(=O)(=O)c1ccccc1C#N	4.7
CCOC(=O)c1cc(C)n(CCc2ccccc2)c1C	-9.0
CCOc1ccc(-c2nnc3sc(COc4ccc(C)cc4)nn23)cc1	39.7*	VCAM1 pot conf=-17.1
CS(=O)(=O)N(CC(=O)NCc1ccccc1Cl)Cc1ccccc1	-50.1
Cc1ccc(OCC(=O)NCc2ccco2)cc1C	-16.3
COC(=O)CSc1nnc(C)n1-c1cccc(C#N)c1	-5.9
CCC(CC)c1nnc(NC(=O)c2nc3nc(C)cc(C)n3n2)s1	-14.0
SMILES	VCAM1 TNFa pot	others
COc1ccc(CN(CC(=O)NCc2ccco2)C(=O)CCC(=O)Nc2nccs2)cc1	3.7
CS(=O)(=O)N(Cc1ccco1)Cc1ccccc1Cl	2.2
CCOC(=O)C1CCN(c2c(NCCCN(CC)c3ccccc3)c(=O)c2=O)CC1	-24.1
CCCCNC(=O)CSc1nc2ccccc2c(=O)n1Cc1ccc2c(c1)OCO2	0.4
Cc1nc2sc(C(c3ccc(Cl)cc3)N3CC(C)OC(C)C3)c(O)n2n1 (stereo not drawn)	-36.5
CC1CCC2(CC1)N=C(N)Nc1nc3ccccc3n12 (stereo not drawn)	-5.6
COc1cccc(-c2nnc(SCCC(=O)O)n2C)c1	7.2
CCCSC1=C(C#N)C(c2cccnc2)C(C(=O)OCC)=C(c2ccccc2)N1 (stereo not drawn)	18.1
O=C(N/C=C/c1ccc(Cl)cc1)NCc1ccc(Cl)cc1	9.8
CCOc1ccc(-c2nc(C#N)c(NC3CC3)o2)cc1	-2.1
COc1cc(/C=C(/C#N)C(=O)NCCc2c[nH]c3ccccc23)ccc1OCc1ccccc1F	-36.8
Cc1n[nH]c(=S)c2nn(-c3ccccc3F)c(C)c12	55.2*	VCAM1 pot conf=-11.8
CCOC(=O)N1CCC(NC(=O)c2cc(S(=O)(=O)N3CCCC3)cn2C)CC1	42.7*	VCAM1 pot conf=-4.8
CCOc1cc(NC(=O)c2ccco2)c(OCC)cc1NC(=O)CCC(=O)NCc1cccnc1	-100.0
CC(=O)NC1=NN(C(C)=O)C2(CCCCC2)S1	8.1
CCOC(=O)c1ccc(NC(=O)C(C)N2C(=O)c3ccccc3C2=O)cc1 (stereo not drawn)	5.1
CS(=O)(=O)N(Cc1ccco1)CC(O)Cn1cc(C=O)c2ccccc21 (stereo not drawn)	-9.6
CCOC(=O)c1cc(-c2ccc(OC)cc2F)nc2c1c(C)nn2CCC#N	33.6*	VCAM1 pot conf=-15.1
COc1ccccc1C(=O)Nc1ccc2c(c1)nc(CN1CCN(C(C)=O)CC1)n2C	-90.2
Cc1cc(N2C(=O)C(=O)/C(=C(/O)c3ccc(F)cc3)C2c2ccc(F)cc2)no1 (stereo not drawn)	5.5
O=C(Nc1ccc(-c2nc3ccccc3o2)cc1)c1ccc2c(c1)OCO2	u	VCAM1 pot conf=-15.9
O=c1cc(C(Cl)(Cl)Cl)oc2c1ccc1ccccc12	-80.0
CN(C)S(=O)(=O)N(CCN1CCOCC1)Cc1ccccc1F	45.2*	VCAM1 pot conf=-8.2
CCOC(=O)C(C)n1cnc2c(cnn2-c2ccc(Cl)cc2)c1=O (stereo not drawn)	-2.6
C/C(NC(=O)c1cccs1)=C1\C(=O)C[C@@H]2[C@H]1C2(C)C	0.6
SMILES	VCAM1 TNFa pot	others
N#CC1=C(N)Oc2n[nH]c(-c3ccccc3)c2C1c1cccnc1 (stereo not drawn)	94.0*	VCAM1 pot conf=-14.1
COc1ccc2c(c1)c1c(n2C(C)=O)C(OC(C)=O)=NCC1	-5.6
COc1ccc(C)cc1NC(=O)COC(=O)C1CC1	55.9*	VCAM1 pot conf=-14.1
Cc1cc(NC(=O)CSc2nc3ccccc3c(=O)n2C2CCCC2)no1	-67.7
CCCC(C)C(=O)Nc1ccncc1 (stereo not drawn)	32.0
Cc1ccc(N2CC(C(=O)NCCc3ccc(S(N)(=O)=O)cc3)CC2=O)cc1 (stereo not drawn)	6.1
Cc1cc(N2CCOCC2)nc(SCc2ccc(Cl)cc2Cl)n1	-6.4
Cc1cc(S(=O)(=O)N(Cc2ccc(F)cc2)CC2CCCO2)ccc1-n1cnnn1 (stereo not drawn)	-9.4
O=C(CCCn1c(=O)c2ccccc2n(CC(=O)NCc2ccco2)c1=O)NCc1ccco1	u	VCAM1 pot conf=-21.0
CCOC(=O)Nc1ccc2c(c1)OCO2	-1.5
CC1=C(C(=O)Nc2cc(C)ccc2C)C(c2cccs2)NC(=S)N1 (stereo not drawn)	51.6*	VCAM1 pot conf=-11.3
O=C(Nc1ccc2c(c1)CCC2)C1COc2ccccc2O1 (stereo not drawn)	2.2
N#CCCN(C(=O)CSc1ccc2c(c1)OCCO2)c1ccc(F)cc1	-26.5
COc1cccc(-c2cc(N)nn2C(=O)Nc2ccc(Cl)cc2)c1	-8.4
Cc1cccc(OCC(=O)Nc2cc(C)ccc2O)c1	-57.7
CC(=O)c1cccc(NC(=O)c2ccc(S(=O)(=O)N3CCCCC3)cc2)c1	2.9
COc1cc(OC)cc(C(=O)N2CCN(C(=O)c3ccc(OC)c(OC)c3)CC2)c1	-1.6
COc1cc(OC)cc(-c2nnc(SCC(=O)N3c4ccccc4Sc4ccccc43)o2)c1	5.9
O=C(CNC(=O)c1cccs1)NC1=NCCS1	-6.6
C=C(C)CSc1nc(C)c(Cc2ccccc2)c(=O)[nH]1	-2.4
O=C1OCC(CO)(CO)N=C1NNc1ccccc1Cl	6.1
Cn1c(=O)n(CCc2ccccc2)c(=O)c2c1nc1n2CCN1Cc1ccco1	-0.2
COc1ccccc1N(CC(=O)Nc1cccnc1)S(=O)(=O)c1ccccc1	8.0
CC(=O)c1ccc(NS(=O)(=O)c2cccc(C)c2)cc1	72.5*	VCAM1 pot conf=-7.7
COc1ccc(/C=N/n2c(-c3ccco3)nc3ccccc3c2=O)cc1	2.9
C=CCn1c(SCc2ccc([N+](=O)[O-])cc2)nnc1C(C)NC(=O)c1ccccc1 (stereo not drawn)	-5.5
COc1ccc(C(=S)N2CCN(C)CC2)cc1Br	37.5*	VCAM1 pot conf=-21.5
CCOC(=O)c1c(-c2cccs2)csc1NC(=O)CCCC(=O)O	7.9
CCOC1=NC(C(=O)O)c2ccccc2/C(=C(/C)Cl)N1 (stereo not drawn)	-92.4

Screens as filed in PubChem.
